Of roughly 7,900 targets only a part is listed; those with a hit were picked by preference. About 0.6% of all pairs of compound and target were hits.
What was measured:
Assay in all cases: log2 fold change, soluble protein after heating vs DMSO (PISA); higher = thermal stabilisation; K562 cells, 10 uM, 30 min; active = over 0.2 and 3.5 SD of the protein, either way, in both replicates (recomputed)
bafetinib = compound: Cc1ccc(NC(=O)c2ccc(CN3CC[C@H](N(C)C)C3)c(C(F)(F)F)c2)cc1Nc1nccc(-c2cncnc2)n1 [bafetinib]
How it was run: (§1)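 K562 cells (2×10^6 cells/mL) were treated with 10 μM compound for 30 min, and aliquots were heated for 3 min over 48°C-58°C. Pooled aliquots were extracted in PBS with 0.5% NP-40 at 4°C, and the supernatant after 21,000xg for 90 min was measured by TMTpro 16plex LC-MS/MS with channel sums equalised. Reported thermal stability, relative to control samples and from duplicates, is a log2 fold change.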

[1] = compound: Cc1cccc(CC(=O)N2CCc3c2ccc(-c2cn(C)c4ncnc(N)c24)c3F)n1
How it was run: as §1

nilotinib = compound: Cc1cn(-c2cc(NC(=O)c3ccc(C)c(Nc4nccc(-c5cccnc5)n4)c3)cc(C(F)(F)F)c2)cn1 [nilotinib]
How it was run: as §1

[2] = compound: Cc1nc(Nc2n[nH]c3c2CN(C(=O)N[C@H](CN(C)C)c2ccccc2)C3(C)C)c2sccc2n1
How it was run: as §1

dasatinib = compound: Cc1nc(Nc2ncc(C(=O)Nc3c(C)cccc3Cl)s2)cc(N2CCN(CCO)CC2)n1 [dasatinib]
How it was run: as §1

[3] = compound: Cc1ncc(-c2ccnc(Nc3ccc(S(C)(=O)=O)cc3)n2)n1C(C)C
How it was run: as §1

[4] = compound: Cn1cc(-c2ccc3c(c2)CCN3C(=O)Cc2cccc(C(F)(F)F)c2)c2c(N)ncnc21
How it was run: as §1

[5] = compound: Cn1cc(-c2ccc3nnc(C(F)(F)c4ccc5ncccc5c4)n3n2)cn1
How it was run: as §1

tipifarnib = compound: Cn1cncc1[C@@](N)(c1ccc(Cl)cc1)c1ccc2c(c1)c(-c1cccc(Cl)c1)cc(=O)n2C [tipifarnib]
How it was run: as §1

mubritinib = compound: FC(F)(F)c1ccc(/C=C/c2nc(COc3ccc(CCCCn4ccnn4)cc3)co2)cc1 [mubritinib]
How it was run: as §1

[6] = compound: NC(=O)Nc1cc(-c2cccc(F)c2)sc1C(=O)N[C@H]1CCCNC1
How it was run: as §1

[7] = compound: NC(=O)c1cnc(N[C@@H]2CCCC[C@@H]2N)nc1Nc1cccc(-n2nccn2)c1
How it was run: as §1

[8] = compound: NC1(c2ccc(-c3nc4ccn5c(=O)[nH]nc5c4cc3-c3ccccc3)cc2)CCC1
How it was run: as §1

[9] = compound: NCC(=O)Nc1ccc(-n2nc(C(F)(F)F)cc2-c2ccc3c(ccc4ccccc43)c2)cc1
How it was run: as §1

entinostat = compound: Nc1ccccc1NC(=O)c1ccc(CNC(=O)OCc2cccnc2)cc1 [entinostat]
How it was run: as §1

vorinostat = compound: O=C(CCCCCCC(=O)Nc1ccccc1)NO [vorinostat]
How it was run: as §1

citarinostat = compound: O=C(CCCCCCNC(=O)c1cnc(N(c2ccccc2)c2ccccc2Cl)nc1)NO [citarinostat]
How it was run: as §1

silmitasertib = compound: O=C(O)c1ccc2c(c1)nc(Nc1cccc(Cl)c1)c1ccncc12 [silmitasertib]
How it was run: as §1

[10] = compound: O=C1NC(=O)C(c2cnc3ccccn23)=C1c1cn2c3c(cc(F)cc13)CN(C(=O)N1CCCCC1)CC2
How it was run: as §1

[11] = compound: c1cc(OCCN2CCCCC2)cc(-c2n[nH]c3ccc(-c4nnc[nH]4)cc23)c1
How it was run: as §1

Measured: log2 fold change

AURKA (UniProt O14965)
active: [2] 0.699
inactive: bafetinib 0.103 | [1] -0.113 | nilotinib -0.001 | dasatinib 0.365 | [3] 0.47 | [4] 0.073 | [5] -0.016 | tipifarnib -0.054 | mubritinib -0.078 | [6] 0.077 | [7] -0.02 | [8] 0.059 | [9] -0.033 | entinostat -0.072 | vorinostat -0.06 | citarinostat -0.036 | silmitasertib 0.015 | [10] 0.105 | [11] -0.328

ARAF (UniProt P10398)
UniProt P10398, sequence (P10398 whole entry, looked up): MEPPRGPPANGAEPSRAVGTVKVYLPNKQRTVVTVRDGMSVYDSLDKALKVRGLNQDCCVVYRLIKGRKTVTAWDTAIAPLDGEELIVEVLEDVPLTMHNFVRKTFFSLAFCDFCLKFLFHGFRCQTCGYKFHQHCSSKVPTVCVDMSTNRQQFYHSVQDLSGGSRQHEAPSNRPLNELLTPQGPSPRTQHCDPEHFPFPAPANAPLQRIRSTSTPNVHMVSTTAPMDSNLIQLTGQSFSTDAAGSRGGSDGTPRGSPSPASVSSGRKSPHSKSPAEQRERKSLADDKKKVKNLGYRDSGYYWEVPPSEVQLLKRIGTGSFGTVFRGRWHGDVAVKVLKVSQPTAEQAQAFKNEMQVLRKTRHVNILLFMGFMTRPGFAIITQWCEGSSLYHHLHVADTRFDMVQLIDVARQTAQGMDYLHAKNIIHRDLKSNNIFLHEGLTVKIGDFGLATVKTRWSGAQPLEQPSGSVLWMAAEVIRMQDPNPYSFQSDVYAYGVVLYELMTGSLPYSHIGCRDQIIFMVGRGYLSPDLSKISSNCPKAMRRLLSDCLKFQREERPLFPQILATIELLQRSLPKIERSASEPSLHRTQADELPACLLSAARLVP
inactive: bafetinib -0.015 | [1] 0.01 | nilotinib -0.021 | dasatinib -0.031 | [3] 0.009 | [4] 0.007 | [5] -0.003 | tipifarnib 0.144 | mubritinib -0.092 | [6] -0.059 | [7] 0.196 | [8] -0.119 | [9] 0.011 | entinostat 0.062 | vorinostat 0.055 | citarinostat 0.098 | silmitasertib 0.048 | [10] 0.017 | [11] -0.096
active: [2] -0.236

ARL6IP6 (UniProt Q8N6S5)
UniProt Q8N6S5, sequence (Q8N6S5 whole entry, looked up): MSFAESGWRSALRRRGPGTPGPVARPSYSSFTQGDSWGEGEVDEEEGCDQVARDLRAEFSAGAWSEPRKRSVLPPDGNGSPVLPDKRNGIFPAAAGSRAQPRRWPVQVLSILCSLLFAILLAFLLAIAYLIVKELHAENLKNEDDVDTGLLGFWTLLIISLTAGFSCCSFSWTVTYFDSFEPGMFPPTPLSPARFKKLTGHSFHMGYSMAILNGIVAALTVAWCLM
inactive: bafetinib -0.096 | [1] 0.024 | nilotinib -0.027 | [2] 0.019 | dasatinib 0.098 | [3] 0.036 | [4] 0.012 | [5] -0.186 | tipifarnib -0.054 | mubritinib 0.04 | [6] -0.085 | [7] -0.125 | [8] -0.073 | [9] -0.015 | entinostat -0.021 | vorinostat -0.007 | citarinostat -0.058 | silmitasertib -0.014 | [10] 0.011 | [11] -0.059

BRD4 (UniProt O60885)
active: vorinostat -0.463
inactive: bafetinib 0.067 | [1] 0.054 | nilotinib -0.144 | [2] 0.017 | dasatinib -0.094 | [3] -0.233 | [4] 0.011 | [5] -0.046 | tipifarnib -0.09 | mubritinib 0.032 | [6] -0.031 | [7] -0.096 | [8] -0.112 | [9] -0.119 | entinostat -0.097 | citarinostat -0.123 | silmitasertib 0.024 | [10] -0.129 | [11] 0.028

ASNS (UniProt P08243)
UniProt P08243, sequence (P08243 whole entry, looked up): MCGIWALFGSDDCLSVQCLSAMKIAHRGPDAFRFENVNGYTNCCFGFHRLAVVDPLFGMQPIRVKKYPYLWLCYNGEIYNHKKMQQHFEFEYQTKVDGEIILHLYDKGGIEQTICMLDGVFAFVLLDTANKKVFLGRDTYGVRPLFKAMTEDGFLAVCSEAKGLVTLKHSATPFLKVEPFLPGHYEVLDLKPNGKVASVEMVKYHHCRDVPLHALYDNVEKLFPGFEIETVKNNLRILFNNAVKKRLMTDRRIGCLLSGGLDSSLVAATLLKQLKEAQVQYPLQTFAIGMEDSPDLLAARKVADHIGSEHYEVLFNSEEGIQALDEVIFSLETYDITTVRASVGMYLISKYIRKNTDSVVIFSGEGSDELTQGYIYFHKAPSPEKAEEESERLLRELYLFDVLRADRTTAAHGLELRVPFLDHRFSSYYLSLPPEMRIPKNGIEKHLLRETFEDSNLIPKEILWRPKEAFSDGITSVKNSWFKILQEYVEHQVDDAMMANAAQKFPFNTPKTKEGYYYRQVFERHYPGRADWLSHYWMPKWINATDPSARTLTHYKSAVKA
inactive: bafetinib -0.055 | [1] 0.02 | nilotinib 0.002 | [2] 0.021 | dasatinib 0 | [3] -0.003 | [4] 0.034 | [5] 0.015 | tipifarnib -0.033 | mubritinib 0.012 | [6] -0.033 | [7] -0.018 | [8] -0.019 | [9] 0.008 | entinostat -0.007 | vorinostat 0.018 | citarinostat 0.013 | silmitasertib -0.044 | [10] -0.021 | [11] -0.026

AKR1C2 (UniProt P52895)
UniProt P52895, sequence (P52895 whole entry, looked up): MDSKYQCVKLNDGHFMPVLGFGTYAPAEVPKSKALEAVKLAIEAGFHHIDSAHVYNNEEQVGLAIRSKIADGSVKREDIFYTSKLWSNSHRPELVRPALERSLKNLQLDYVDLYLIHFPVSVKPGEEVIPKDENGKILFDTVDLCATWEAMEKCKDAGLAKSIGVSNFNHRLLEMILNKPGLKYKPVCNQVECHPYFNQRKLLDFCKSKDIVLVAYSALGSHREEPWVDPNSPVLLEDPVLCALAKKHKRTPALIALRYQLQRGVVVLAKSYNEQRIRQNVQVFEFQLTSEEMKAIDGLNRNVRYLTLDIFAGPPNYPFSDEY
inactive: bafetinib 0.103 | [1] -0.111 | nilotinib 0.029 | [2] -0.057 | dasatinib -0.012 | [3] 0.028 | [4] -0.07 | [5] 0.223 | tipifarnib 0.271 | mubritinib -0.06 | [6] 0.133 | [7] -0.092 | [8] 0.206 | [9] -0.006 | entinostat -0.129 | vorinostat 0.012 | citarinostat 0.018 | silmitasertib 0.257 | [10] 0.079 | [11] -0.076

ARMC10 (UniProt Q8N2F6)
inactive: bafetinib 0.046 | [1] 0.015 | nilotinib -0.063 | [2] -0.034 | dasatinib -0.125 | [3] -0.012 | [4] -0.052 | [5] -0.115 | tipifarnib 0.001 | mubritinib -0.096 | [6] -0.039 | [7] 0.003 | [8] 0.005 | [9] 0.028 | entinostat 0.005 | vorinostat 0.056 | citarinostat 0.096 | silmitasertib 0.054 | [10] -0.039 | [11] -0.062

ARFIP1 (UniProt P53367)
UniProt P53367, sequence (P53367 whole entry, looked up): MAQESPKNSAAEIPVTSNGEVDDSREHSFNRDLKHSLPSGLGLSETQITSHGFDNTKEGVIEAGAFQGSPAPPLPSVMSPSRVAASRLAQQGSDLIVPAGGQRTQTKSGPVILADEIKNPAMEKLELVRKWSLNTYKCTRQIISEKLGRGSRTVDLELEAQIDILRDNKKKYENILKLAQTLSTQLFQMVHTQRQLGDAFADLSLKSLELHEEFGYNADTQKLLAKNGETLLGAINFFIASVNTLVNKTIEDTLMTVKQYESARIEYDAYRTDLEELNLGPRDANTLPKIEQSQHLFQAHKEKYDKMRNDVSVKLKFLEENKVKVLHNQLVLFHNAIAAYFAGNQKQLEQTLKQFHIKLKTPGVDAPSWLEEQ
inactive: bafetinib -0.198 | [1] 0.077 | nilotinib -0.177 | [2] -0.148 | dasatinib -0.113 | [3] 0.05 | [4] 0.069 | tipifarnib -0.115 | mubritinib -0.054 | [6] 0.116 | [7] -0.002 | [8] -0.162 | [9] 0.062 | entinostat 0.079 | vorinostat 0.031 | citarinostat 0.121 | silmitasertib -0.011 | [10] -0.042 | [11] -0.048
active: [5] 0.461

ARL6IP4 (UniProt Q66PJ3)
UniProt Q66PJ3, sequence (Q66PJ3 whole entry, looked up): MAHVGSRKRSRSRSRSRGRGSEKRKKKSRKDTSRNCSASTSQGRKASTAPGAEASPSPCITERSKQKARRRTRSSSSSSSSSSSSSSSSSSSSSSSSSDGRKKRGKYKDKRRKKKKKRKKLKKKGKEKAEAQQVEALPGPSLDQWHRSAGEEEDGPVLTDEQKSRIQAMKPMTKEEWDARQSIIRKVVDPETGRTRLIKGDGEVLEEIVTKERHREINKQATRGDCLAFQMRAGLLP
inactive: bafetinib -0.042 | [1] 0.002 | nilotinib -0.012 | dasatinib 0.016 | [3] 0.013 | [4] 0.112 | [5] -0.038 | tipifarnib 0.019 | mubritinib 0.023 | [6] -0.035 | [7] 0.221 | [8] 0.025 | [9] 0.013 | entinostat -0.04 | vorinostat -0.011 | citarinostat 0.04 | silmitasertib -0.017 | [10] -0.007 | [11] -0.017
active: [2] -0.459

AP2A1 (UniProt O95782)
UniProt O95782, sequence (O95782 whole entry, looked up): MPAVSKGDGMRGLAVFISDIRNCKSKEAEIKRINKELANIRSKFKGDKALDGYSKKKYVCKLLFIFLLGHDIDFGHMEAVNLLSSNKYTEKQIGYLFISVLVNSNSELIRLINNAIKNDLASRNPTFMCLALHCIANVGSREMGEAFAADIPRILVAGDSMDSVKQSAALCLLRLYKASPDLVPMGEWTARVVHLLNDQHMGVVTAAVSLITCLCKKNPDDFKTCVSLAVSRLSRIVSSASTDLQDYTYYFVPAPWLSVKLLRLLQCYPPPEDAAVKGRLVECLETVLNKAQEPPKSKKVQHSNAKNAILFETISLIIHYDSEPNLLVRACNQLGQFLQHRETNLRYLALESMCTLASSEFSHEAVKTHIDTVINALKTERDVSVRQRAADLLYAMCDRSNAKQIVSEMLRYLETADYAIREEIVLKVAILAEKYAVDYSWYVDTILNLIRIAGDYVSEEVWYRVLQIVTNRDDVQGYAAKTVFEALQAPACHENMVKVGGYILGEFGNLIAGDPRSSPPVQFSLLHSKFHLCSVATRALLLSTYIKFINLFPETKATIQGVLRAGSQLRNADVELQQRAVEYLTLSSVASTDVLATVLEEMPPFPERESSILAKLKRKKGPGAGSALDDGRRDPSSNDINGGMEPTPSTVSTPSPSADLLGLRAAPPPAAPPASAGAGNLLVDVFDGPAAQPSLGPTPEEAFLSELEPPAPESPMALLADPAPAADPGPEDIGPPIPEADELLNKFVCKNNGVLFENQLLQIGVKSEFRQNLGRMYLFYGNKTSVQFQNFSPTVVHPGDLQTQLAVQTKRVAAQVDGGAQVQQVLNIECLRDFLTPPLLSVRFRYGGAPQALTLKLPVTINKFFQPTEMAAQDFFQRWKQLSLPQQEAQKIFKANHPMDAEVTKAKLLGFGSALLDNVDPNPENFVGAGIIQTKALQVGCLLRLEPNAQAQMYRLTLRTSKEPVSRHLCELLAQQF
inactive: bafetinib 0.052 | [1] 0.024 | nilotinib -0.008 | [2] -0.008 | dasatinib 0.045 | [3] -0.079 | [4] -0.007 | [5] -0.066 | tipifarnib -0.051 | mubritinib -0.011 | [7] 0.061 | [8] 0.041 | [9] 0.026 | entinostat -0.002 | vorinostat 0.038 | citarinostat 0.005 | silmitasertib 0.047
active: [6] -0.38 | [10] -0.275 | [11] -0.227

ARL1 (UniProt P40616)
UniProt P40616, sequence (P40616 whole entry, looked up): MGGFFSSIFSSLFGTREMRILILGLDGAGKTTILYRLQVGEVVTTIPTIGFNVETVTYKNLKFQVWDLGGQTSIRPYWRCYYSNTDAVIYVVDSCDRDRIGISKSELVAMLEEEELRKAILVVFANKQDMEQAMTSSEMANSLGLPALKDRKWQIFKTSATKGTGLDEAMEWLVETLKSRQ
inactive: bafetinib 0.114 | [1] 0.205 | nilotinib -0.174 | [2] -0.017 | dasatinib -0.131 | [3] 0.096 | [4] 0.055 | [5] 0.019 | tipifarnib -0.123 | mubritinib -0.046 | [6] 0.142 | [7] 0.055 | [8] -0.173 | [9] -0.019 | entinostat 0.031 | vorinostat 0.149 | citarinostat 0.161 | silmitasertib 0.006 | [10] 0.04 | [11] 0.007

ACSL1 (UniProt P33121)
inactive: bafetinib -0.178 | [1] -0.004 | nilotinib -0.003 | [2] -0.07 | dasatinib -0.076 | [3] -0.013 | [4] 0.027 | [5] 0.024 | tipifarnib -0.015 | mubritinib -0.009 | [6] -0.058 | [7] -0.015 | [8] -0.091 | [9] -0.003 | entinostat -0.034 | vorinostat 0.004 | citarinostat 0.071 | silmitasertib 0.029 | [10] -0.038 | [11] -0.022

BECN1 (UniProt Q14457)
UniProt Q14457, sequence (Q14457 whole entry, looked up): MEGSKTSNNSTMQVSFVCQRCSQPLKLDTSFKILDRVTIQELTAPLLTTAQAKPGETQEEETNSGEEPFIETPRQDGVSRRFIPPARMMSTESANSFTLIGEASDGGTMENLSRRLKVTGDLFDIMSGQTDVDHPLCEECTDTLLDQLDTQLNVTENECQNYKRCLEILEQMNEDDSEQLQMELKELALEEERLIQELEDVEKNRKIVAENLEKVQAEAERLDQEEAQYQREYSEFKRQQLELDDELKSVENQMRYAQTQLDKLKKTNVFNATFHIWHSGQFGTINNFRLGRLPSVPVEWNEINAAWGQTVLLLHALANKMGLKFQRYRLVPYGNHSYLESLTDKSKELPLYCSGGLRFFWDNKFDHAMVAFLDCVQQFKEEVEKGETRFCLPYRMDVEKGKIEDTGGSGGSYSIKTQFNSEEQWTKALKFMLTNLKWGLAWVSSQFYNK
inactive: bafetinib 0.063 | [1] -0.032 | nilotinib 0.032 | [2] -0.025 | dasatinib -0.072 | [3] 0.076 | [4] -0.015 | [5] -0.038 | tipifarnib -0.003 | mubritinib 0.023 | [6] 0.045 | [7] 0.083 | [8] -0.006 | [9] -0.016 | entinostat -0.024 | vorinostat -0.073 | citarinostat -0.046 | silmitasertib 0.026 | [10] -0.071 | [11] 0.021

ANKZF1 (UniProt Q9H8Y5)
UniProt Q9H8Y5, sequence (Q9H8Y5 whole entry, looked up): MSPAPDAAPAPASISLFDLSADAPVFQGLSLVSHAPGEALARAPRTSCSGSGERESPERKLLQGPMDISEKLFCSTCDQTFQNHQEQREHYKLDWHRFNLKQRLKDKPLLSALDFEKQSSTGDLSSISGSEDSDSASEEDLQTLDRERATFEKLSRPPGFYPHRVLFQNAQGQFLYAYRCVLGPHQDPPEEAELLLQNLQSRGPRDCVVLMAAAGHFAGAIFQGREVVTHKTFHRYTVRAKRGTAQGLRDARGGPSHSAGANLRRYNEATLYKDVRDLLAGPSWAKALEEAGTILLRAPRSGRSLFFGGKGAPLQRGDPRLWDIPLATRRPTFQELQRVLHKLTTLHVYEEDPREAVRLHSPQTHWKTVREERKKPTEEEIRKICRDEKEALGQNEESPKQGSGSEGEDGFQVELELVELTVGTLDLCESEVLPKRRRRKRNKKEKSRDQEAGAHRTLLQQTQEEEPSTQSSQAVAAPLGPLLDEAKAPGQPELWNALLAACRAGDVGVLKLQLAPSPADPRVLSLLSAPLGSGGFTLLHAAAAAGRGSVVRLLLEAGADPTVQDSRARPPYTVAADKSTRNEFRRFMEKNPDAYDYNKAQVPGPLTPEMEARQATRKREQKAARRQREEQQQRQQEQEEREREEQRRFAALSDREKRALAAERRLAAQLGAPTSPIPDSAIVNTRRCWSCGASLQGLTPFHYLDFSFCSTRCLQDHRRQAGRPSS
inactive: bafetinib 0.104 | [1] -0.047 | nilotinib -0.151 | [2] -0.29 | dasatinib -0.04 | [3] 0.018 | [4] -0.005 | [5] -0.126 | tipifarnib 0.026 | mubritinib -0.074 | [6] -0.008 | [7] 0.026 | [8] 0.072 | [9] -0.001 | entinostat 0.03 | vorinostat 0.054 | citarinostat -0.006 | silmitasertib -0.051 | [10] 0.215 | [11] -0.065

BCCIP (UniProt Q9P287)
inactive: bafetinib 0.048 | [1] 0 | nilotinib -0.019 | [2] -0.022 | dasatinib -0.161 | [3] 0.03 | [4] -0.009 | [5] -0.006 | tipifarnib 0.006 | mubritinib 0.001 | [6] 0.023 | [7] -0.008 | [8] -0.006 | [9] -0.04 | entinostat -0.052 | vorinostat 0.045 | citarinostat 0.022 | silmitasertib 0.049 | [10] -0.012 | [11] -0.079

ABHD17A isoform 2 (UniProt Q96GS6)
UniProt Q96GS6, sequence (Q96GS6 whole entry, looked up): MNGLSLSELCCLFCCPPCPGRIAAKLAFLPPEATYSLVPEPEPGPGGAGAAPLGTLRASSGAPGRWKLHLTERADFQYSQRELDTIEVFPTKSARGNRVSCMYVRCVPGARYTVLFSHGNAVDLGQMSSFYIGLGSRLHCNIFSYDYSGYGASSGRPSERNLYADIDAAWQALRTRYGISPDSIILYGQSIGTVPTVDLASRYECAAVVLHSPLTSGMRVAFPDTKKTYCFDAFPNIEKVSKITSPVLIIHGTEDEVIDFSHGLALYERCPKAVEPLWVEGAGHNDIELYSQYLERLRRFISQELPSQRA
inactive: bafetinib -0.051 | [1] 0.044 | nilotinib -0.054 | [2] 0.047 | dasatinib -0.023 | [3] 0.018 | [4] 0.028 | [5] 0.068 | tipifarnib -0.042 | mubritinib 0.061 | [6] 0.036 | [7] -0.119 | [8] -0.049 | [9] -0.078 | entinostat -0.104 | vorinostat -0.04 | citarinostat 0.036 | silmitasertib -0.02 | [10] 0.01 | [11] 0.051

Source: the supplement of paper PMC10849652
